Screen size: about 5,500 compounds; about 2,000 (36%) were called active. Roughly 18% stayed inconclusive and do not appear here. Rule as the data show it: active = normalized growth mostly below about 0.91 (no sharp cut-off); inconclusive = no clear call, values can overlap the other calls; inactive = mostly above about 0.92. The list shows a part of the results.
Assay: chemical genetic growth profiling, strain panel (AID 1159580);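 also: tested at 20 µM; growth read once vehicle control cultures reached saturation at 30 °C; 1 = growth at the plate median or of vehicle wells; lower values mean less growth of the strain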
Conditions: S. cerevisiae deletion strains, growth OD

Measured: normalized growth

CN=C(NC#N)NCCSCc1nc(N=C(N)N)cs1
inactive: locus YAL021C, strain ccr4, active compounds read low 0.966 | locus YAL026C, strain drs2, active compounds read low 0.981 | locus YAL030W, strain snc1, active compounds read low 0.998 | locus YBL061C, strain skt5, active compounds read low 0.988 | locus YBR009C, strain hhf1, active compounds read low 0.99 | locus YBR023C, strain chs3, active compounds read low 0.991 | locus YBR171W, strain sec66, active compounds read low 0.975 | locus YBR231C, strain swc5, active compounds read low 0.986 | locus YBR279W, strain paf1, active compounds read low 0.99 | locus YCL011C, strain gbp2, active compounds read low 0.966 | locus YCL016C, strain dcc1, active compounds read low 0.984 | locus YCL061C, strain MRC1, active compounds read low 0.974 | locus YCL069W, strain vba3, active compounds read low 0.978 | locus YCR088W, strain abp1, active compounds read low 0.967 | locus YDL005C, strain med2, active compounds read low 0.986 | locus YDL040C, strain nat1, active compounds read low 0.994 | locus YDR001C, strain nth1, active compounds read low 0.978 | locus YDR069C, strain doa4, active compounds read low 0.988 | locus YDR137W, strain rgp1, active compounds read low 0.977 | locus YDR159W, strain sac3, active compounds read low 0.985 | locus YDR195W, strain ref2 0.957 | locus YDR297W, strain sur2, active compounds read low 0.976 | locus YDR334W, strain swr1, active compounds read low 0.944 | locus YDR335W, strain msn5, active compounds read low 0.974 | locus YDR392W, strain spt3, active compounds read low 0.977 | locus YEL003W, strain gim4, active compounds read low 0.977 | locus YEL037C, strain rad23, active compounds read low 0.937 | locus YEL061C, strain CIN8 (second series), active compounds read low 0.979 | locus YER015W, strain faa2, active compounds read low 0.981 | locus YER016W, strain bim1, active compounds read low 0.99 | locus YER111C, strain swi4, active compounds read low 0.993 | locus YER155C, strain BEM2 (second series), active compounds read low 0.99 | locus YFR010W, strain ubp6, active compounds read low 0.96 | locus YGL167C, strain pmr1, active compounds read low 0.982 | locus YGL173C, strain kem1, active compounds read low 0.983 | locus YGL227W, strain vid30, active compounds read low 0.981 | locus YGL240W, strain doc1, active compounds read low 0.991 | locus YGL253W, strain hxk2, active compounds read low 0.998 | locus YHR013C, strain ard1, active compounds read low 0.97 | locus YHR027C, strain rpn1, active compounds read low 0.984 | locus YHR142W, strain chs7, active compounds read low 0.947 | locus YJL092W, strain hpr5, active compounds read low 0.978 | locus YJL095W, strain BCK1 (second series), active compounds read low 0.984 | locus YJL115W, strain asf1, active compounds read low 0.959 | locus YJL129C, strain trk1, active compounds read low 0.971 | locus YJL154C, strain vps35, active compounds read low 0.979 | locus YJL164C, strain tpk1, active compounds read low 0.989 | locus YJL166W, strain qcr8, active compounds read low 0.987 | locus YJL187C, strain SWE1, active compounds read low 0.985 | locus YKL160W, strain elf1, active compounds read low 0.975 | locus YKR026C, strain gcn3, active compounds read low 0.963 | locus YKR091W, strain srl3, active compounds read low 0.986 | locus YLL001W, strain dnm1, active compounds read low 0.985 | locus YLL026W, active compounds read low 0.98 | locus YLL041C, strain sdh2, active compounds read low 0.973 | locus YLR027C, strain aat2, active compounds read low 0.984 | locus YLR221C, strain rsa3, active compounds read low 0.987 | locus YLR258W, strain gsy2, active compounds read low 0.996 | locus YLR262C, strain YPT6 (second series), active compounds read low 0.984 | locus YLR320W, strain mms22, active compounds read low 0.99 | locus YLR342W, strain FKS1, active compounds read low 0.987 | locus YLR357W, strain rsc2, active compounds read low 0.977 | locus YLR370C, strain arc18, active compounds read low 0.983 | locus YLR384C, strain iki3, active compounds read low 0.991 | locus YML120C, strain ndi1, active compounds read low 0.949 | locus YMR058W, strain fet3, active compounds read low 0.966 | locus YMR125W, strain sto1, active compounds read low 0.992 | locus YMR129W, active compounds read low 0.981 | locus YMR205C, strain PFK2, active compounds read low 0.994 | locus YMR231W, strain pep5, active compounds read low 0.984 | locus YNL071W, strain lat1, active compounds read low 0.977 | locus YNL209W, strain ssb2, active compounds read low 0.982 | locus YNL248C, strain rpa49, active compounds read low 0.94 | locus YNL322C, strain KRE1 (second series), active compounds read low 0.984 | locus YNR049C, strain mso1, active compounds read low 0.982 | locus YOR001W, strain rrp6, active compounds read low 0.975 | locus YOR070C, strain gyp1, active compounds read low 0.999 | locus YOR080W, strain dia2, active compounds read low 0.974 | locus YOR083W, strain WHI5, active compounds read low 0.975 | locus YOR106W, strain vam3, active compounds read low 0.983 | locus YOR265W, strain rbl2, active compounds read low 0.991 | locus YOR270C, strain vph1, active compounds read low 0.983 | locus YOR290C, strain snf2, active compounds read low 1.01 | locus YPL051W, strain arl3, active compounds read low 0.981 | locus YPL078C, strain atp4, active compounds read low 0.976 | locus YPL106C, strain sse1, active compounds read low 0.984 | locus YPL240C, strain hsp82, active compounds read low 0.971
